Assay in all cases: DAPPL (digital affinity profiling via proximity ligation, sequencing); 10 mM Tris-HCl pH 7.5, 50 mM NaCl, 1 mM DTT, 4% glycerol, room temperature, 30 min; GST-TFs on glutathione beads, 16-mer random dsDNA library, 0.1% formaldehyde crosslink after washing; high values mean tight binding
Common to all, as to details: protein: recombinant; tags: N-terminal GST; dsDNA, one strand shown

The target of one test is T1, GABPA (Homo sapiens, UniProt Q06546 1-454).
T1 sequence: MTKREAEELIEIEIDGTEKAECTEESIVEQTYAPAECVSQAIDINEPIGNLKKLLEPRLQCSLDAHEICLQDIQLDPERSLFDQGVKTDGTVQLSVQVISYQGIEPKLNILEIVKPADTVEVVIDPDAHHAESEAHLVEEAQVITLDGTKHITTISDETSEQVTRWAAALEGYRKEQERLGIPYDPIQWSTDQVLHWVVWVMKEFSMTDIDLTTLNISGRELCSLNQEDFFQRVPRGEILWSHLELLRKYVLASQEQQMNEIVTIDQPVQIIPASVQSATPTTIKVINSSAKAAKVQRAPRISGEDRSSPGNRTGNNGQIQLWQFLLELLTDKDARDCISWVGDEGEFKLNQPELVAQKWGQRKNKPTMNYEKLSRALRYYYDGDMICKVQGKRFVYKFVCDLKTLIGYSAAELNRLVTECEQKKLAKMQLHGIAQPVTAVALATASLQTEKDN
Summed up: (§1)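 A tag-only sample was pooled with DNA-barcoded human transcription factors that had been expressed in yeast as GST fusions and captured on glutathione beads. The pools were incubated for 30 min at room temperature with 200 nmole of a random double-stranded 16-mer DNA library in Tris/NaCl/DTT/glycerol buffer, then washed, crosslinked with 0.1% formaldehyde, proximity-ligated (BsaI/T4 ligase, 1 h, 37 °C), PCR-amplified and sequenced on an Illumina NextSeq500. Binding signal is each hexamer's read frequency for a factor divided by its frequency for the tag-only sample.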

The target in the next test is T2, ERG (Homo sapiens, UniProt P11308 1-479).
T2 sequence: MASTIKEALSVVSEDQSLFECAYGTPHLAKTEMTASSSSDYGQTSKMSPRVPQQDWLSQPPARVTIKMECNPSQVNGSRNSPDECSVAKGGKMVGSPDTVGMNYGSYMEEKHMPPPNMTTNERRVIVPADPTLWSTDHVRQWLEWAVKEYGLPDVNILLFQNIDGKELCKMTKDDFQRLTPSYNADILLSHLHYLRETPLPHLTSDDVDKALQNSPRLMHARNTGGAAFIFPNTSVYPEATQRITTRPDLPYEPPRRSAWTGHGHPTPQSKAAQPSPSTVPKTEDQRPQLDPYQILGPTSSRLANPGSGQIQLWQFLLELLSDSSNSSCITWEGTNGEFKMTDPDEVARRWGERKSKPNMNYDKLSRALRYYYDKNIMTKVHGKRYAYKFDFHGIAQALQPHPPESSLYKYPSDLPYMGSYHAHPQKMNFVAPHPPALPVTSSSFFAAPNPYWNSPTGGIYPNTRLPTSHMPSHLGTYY
In a few lines: as §1

A further test addresses ELF1 (Homo sapiens, UniProt P32519 1-619). Summed up:
as §1

A further test concerns the target T3, EHF (Homo sapiens, UniProt Q9NZC4 1-300).
T3 sequence: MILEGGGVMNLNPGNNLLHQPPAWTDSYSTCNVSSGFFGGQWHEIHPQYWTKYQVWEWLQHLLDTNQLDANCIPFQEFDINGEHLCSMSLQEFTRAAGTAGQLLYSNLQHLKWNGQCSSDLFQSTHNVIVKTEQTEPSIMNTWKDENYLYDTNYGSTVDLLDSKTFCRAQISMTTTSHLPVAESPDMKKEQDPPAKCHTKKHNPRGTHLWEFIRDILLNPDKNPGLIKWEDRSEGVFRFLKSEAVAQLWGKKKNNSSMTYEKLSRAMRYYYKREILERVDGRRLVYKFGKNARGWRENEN
In a few lines: as §1

The next test has as its target SPIB (Homo sapiens, UniProt Q01892 1-262). Summed up:
as §1

The next test has as its target T4, ELK3 (Homo sapiens, UniProt P41970 1-407).
T4 sequence: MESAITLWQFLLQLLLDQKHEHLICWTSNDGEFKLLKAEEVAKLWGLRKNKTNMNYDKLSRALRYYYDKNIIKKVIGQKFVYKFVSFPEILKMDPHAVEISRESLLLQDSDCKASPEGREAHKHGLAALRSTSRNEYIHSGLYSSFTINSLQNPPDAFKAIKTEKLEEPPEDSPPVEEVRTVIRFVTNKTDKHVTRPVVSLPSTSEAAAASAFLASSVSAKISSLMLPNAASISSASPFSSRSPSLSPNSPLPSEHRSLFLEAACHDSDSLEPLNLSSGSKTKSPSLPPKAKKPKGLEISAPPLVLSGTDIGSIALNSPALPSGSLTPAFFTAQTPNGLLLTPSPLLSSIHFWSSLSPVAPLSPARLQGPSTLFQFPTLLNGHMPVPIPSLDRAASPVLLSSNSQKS
Summed up:
as §1

The next test has as its target T5, SPIC (Homo sapiens, UniProt Q8N5J4 1-248).
T5 sequence: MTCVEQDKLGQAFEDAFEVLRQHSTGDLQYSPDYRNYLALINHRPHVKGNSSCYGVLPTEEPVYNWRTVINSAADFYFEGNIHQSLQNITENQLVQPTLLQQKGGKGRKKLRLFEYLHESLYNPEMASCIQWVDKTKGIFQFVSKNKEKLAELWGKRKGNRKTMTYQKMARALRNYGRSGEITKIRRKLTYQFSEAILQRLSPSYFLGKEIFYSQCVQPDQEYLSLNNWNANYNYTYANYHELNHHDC
Summed up:
as §1

In another test the target is ELF4 (Homo sapiens, UniProt Q99607 1-663). In a few lines: as §1
The target in a further test is T6, ELK4 (Homo sapiens, UniProt P28324-2 1-405).
T6 sequence: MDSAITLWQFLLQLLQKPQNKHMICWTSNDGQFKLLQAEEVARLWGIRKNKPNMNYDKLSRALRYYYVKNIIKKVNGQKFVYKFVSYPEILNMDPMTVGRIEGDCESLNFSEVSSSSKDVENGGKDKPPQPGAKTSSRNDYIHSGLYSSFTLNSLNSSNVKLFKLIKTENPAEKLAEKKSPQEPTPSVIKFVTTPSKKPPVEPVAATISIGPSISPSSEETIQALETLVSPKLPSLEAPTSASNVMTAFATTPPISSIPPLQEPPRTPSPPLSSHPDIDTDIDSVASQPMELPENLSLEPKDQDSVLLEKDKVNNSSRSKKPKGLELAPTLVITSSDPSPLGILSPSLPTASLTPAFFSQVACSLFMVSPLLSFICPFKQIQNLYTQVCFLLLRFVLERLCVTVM
In a few lines: as §1

The next test concerns the target T7, ELF3 (Homo sapiens, UniProt P78545 1-371).
T7 sequence: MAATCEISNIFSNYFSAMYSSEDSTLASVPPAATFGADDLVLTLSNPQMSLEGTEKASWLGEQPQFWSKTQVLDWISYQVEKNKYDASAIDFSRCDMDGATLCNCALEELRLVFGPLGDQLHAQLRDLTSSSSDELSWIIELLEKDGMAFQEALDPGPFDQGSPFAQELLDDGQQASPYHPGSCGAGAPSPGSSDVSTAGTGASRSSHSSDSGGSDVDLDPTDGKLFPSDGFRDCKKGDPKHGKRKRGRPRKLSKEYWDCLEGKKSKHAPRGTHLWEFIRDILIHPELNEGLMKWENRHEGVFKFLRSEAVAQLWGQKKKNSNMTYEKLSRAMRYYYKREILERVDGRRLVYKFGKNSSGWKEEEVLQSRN
In a few lines: as §1

A further test has as its target T8, ERF (Homo sapiens, UniProt P50548 1-548).
T8 sequence: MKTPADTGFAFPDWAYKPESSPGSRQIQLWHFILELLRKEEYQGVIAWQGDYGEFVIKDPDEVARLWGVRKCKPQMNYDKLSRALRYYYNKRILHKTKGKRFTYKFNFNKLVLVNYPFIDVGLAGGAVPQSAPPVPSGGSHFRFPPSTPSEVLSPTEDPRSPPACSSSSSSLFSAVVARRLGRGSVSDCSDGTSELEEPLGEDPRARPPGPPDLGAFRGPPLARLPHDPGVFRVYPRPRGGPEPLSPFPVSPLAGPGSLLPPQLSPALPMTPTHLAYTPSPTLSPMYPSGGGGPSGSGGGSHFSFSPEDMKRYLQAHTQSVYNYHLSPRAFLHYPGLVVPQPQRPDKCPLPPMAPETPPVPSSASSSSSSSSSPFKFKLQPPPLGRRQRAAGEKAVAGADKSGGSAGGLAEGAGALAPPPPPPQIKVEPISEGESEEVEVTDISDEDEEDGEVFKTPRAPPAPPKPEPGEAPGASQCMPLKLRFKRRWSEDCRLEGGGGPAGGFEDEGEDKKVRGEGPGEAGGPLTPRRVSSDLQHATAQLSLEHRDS
In a few lines:
as §1

For a further test, the target named is T9, ETV3L (Homo sapiens, UniProt Q6ZN32 1-361).
T9 sequence: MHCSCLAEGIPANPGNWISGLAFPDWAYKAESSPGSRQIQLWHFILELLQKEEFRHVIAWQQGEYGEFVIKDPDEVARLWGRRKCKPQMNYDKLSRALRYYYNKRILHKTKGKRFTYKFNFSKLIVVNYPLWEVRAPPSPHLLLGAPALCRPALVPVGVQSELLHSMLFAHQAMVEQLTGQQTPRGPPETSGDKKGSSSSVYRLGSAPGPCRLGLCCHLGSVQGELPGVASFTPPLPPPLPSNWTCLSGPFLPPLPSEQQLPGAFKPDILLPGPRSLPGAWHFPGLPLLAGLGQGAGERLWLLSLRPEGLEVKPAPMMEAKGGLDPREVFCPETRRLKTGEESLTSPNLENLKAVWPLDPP
Summed up: as §1

The target of a further test is T10, SPDEF (Homo sapiens, UniProt O95238 1-335).
T10 sequence: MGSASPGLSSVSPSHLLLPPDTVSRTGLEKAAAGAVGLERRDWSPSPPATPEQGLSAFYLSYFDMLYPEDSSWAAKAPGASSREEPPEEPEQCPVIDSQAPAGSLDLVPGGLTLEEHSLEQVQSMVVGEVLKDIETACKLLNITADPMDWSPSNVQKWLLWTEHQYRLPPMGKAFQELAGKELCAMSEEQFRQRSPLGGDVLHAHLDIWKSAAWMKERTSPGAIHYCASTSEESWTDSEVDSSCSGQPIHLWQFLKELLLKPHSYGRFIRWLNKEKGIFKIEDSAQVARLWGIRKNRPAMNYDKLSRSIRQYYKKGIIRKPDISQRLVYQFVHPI
In a few lines: as §1

In a further test the target is T11, ETV7 (Homo sapiens, UniProt Q9Y603 1-341).
T11 sequence: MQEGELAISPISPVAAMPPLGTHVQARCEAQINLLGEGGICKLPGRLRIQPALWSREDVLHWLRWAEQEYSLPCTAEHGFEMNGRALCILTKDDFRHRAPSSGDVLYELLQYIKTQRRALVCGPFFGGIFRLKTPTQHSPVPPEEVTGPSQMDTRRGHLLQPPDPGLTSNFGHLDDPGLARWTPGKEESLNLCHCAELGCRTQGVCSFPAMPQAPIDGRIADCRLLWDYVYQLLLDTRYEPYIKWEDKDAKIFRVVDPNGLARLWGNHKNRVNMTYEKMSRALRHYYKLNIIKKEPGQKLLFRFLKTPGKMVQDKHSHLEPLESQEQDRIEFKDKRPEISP
In a few lines: as §1

ELF1, sequence (P32519 whole entry): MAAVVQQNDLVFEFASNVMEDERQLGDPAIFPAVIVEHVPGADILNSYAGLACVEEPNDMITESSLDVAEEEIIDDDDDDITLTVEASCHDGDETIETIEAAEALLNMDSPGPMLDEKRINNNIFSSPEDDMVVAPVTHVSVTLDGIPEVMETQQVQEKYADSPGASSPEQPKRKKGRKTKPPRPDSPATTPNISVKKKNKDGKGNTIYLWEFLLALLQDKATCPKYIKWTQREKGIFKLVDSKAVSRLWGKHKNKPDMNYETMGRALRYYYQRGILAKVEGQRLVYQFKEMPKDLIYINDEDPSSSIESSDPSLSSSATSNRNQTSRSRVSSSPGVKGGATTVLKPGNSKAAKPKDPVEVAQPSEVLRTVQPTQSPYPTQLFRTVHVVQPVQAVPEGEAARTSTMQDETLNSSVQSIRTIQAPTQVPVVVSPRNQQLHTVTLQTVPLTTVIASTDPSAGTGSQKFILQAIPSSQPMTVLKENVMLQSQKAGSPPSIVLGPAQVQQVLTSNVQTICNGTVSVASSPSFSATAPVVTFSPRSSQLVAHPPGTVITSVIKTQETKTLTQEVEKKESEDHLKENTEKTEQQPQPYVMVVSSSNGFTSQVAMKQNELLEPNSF
SPIB, sequence (Q01892 whole entry): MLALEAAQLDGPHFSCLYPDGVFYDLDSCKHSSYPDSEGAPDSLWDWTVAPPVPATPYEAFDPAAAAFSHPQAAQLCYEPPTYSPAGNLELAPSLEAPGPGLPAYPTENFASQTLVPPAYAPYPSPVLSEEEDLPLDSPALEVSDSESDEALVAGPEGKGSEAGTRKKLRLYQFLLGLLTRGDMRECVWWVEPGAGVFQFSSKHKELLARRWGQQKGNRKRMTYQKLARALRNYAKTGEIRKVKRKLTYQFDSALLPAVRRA
ELF4, sequence (Q99607 whole entry): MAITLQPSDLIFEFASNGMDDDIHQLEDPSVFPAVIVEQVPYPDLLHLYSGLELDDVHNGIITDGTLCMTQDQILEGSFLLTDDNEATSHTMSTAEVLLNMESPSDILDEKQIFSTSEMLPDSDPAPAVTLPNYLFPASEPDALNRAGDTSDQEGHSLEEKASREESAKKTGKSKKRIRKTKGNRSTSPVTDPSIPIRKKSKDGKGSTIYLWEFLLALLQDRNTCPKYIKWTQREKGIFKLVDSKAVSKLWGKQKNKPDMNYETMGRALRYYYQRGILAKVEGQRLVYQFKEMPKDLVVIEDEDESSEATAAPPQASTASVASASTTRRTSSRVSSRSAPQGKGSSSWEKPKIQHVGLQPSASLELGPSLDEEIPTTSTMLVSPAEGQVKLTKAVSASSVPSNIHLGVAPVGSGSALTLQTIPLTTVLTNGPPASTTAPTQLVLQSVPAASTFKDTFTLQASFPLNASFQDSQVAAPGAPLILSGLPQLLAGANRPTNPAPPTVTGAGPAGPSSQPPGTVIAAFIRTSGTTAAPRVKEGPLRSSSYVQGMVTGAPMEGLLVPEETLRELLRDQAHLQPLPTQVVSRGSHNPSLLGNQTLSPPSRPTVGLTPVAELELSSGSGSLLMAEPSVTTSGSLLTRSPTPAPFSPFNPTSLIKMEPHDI

With CTAGCC, the binding signal in the test with GABPA is 1 fold enrichment (6-mer frequency, TF over GST control); with ERG, 1.01 fold enrichment (6-mer frequency, TF over GST control); with ELF1 it was 1.07 fold enrichment (6-mer frequency, TF over GST control); in the test with EHF it was 1 fold enrichment (6-mer frequency, TF over GST control); with SPIB it was 1.02 fold enrichment (6-mer frequency, TF over GST control); in the test with ELK3, 1.1 fold enrichment (6-mer frequency, TF over GST control). For the same sequence, the binding signal is 1.08 fold enrichment (6-mer frequency, TF over GST control) with SPIC; 1.01 fold enrichment (6-mer frequency, TF over GST control) in the test with ELF4; 1.1 fold enrichment (6-mer frequency, TF over GST control) in the test with ELK4; 1.04 fold enrichment (6-mer frequency, TF over GST control) in the test with ELF3; 1.13 fold enrichment (6-mer frequency, TF over GST control) with ERF; 1.06 fold enrichment (6-mer frequency, TF over GST control) with ETV3L. Further, the binding signal in the test with SPDEF was 1.02 fold enrichment (6-mer frequency, TF over GST control); with ETV7, 1.02 fold enrichment (6-mer frequency, TF over GST control).

These data come from publication PMC7862700, “An all-to-all approach to the identification of sequence-specific readers for epigenetic DNA modifications on cytosine”.
